Activity calls are given as the source filed them.
Assays:
[1] = optical density shifts of acrAB sulA E. coli – strain DRC41, OD650, 48 h, E. coli filamentation inducer project, primary screen (AID 1152); conditions: higher = more signal, called active from +8 up or from −8 down;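 further: E. coli MC1000 strain DRC41 lacking acrAB efflux pump and sulA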
[2] = probe aLefty1 binding on compound microarray – biochemical, small-molecule microarray, 635/667 nm fluorescence, primary screen (AID 1153); conditions: higher = more signal;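 further: score merges spot fluorescence with signal-to-noise ratio from the scanned slide images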
[3] = plasmodial surface anion channel blockers, osmotic lysis – cell-based, P. falciparum Indochina, OD700, 1 h, primary screen (AID 1154); conditions: P. falciparum Indochina infected RBC osmotic lysis, higher = more signal, called active from +8 up or from −8 down
[4] = plasmodial surface anion channel blockers, osmotic lysis – cell-based, P. falciparum Indochina, OD700, 2 h, primary screen (AID 1155);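 further: lysis reports solute entry through the parasite surface anion channel PSAC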; conditions: P. falciparum Indochina infected erythrocytes, higher = more signal, called active from +8 up or from −8 down
[5] = changes in parasitized red cell lysis, either direction – P. falciparum Indochina, OD700, 3 h, PSAC antagonist project, primary screen (AID 1156); conditions: P. falciparum-infected erythrocytes, osmotic lysis, higher = more signal, called active from +8 up or from −8 down
[6] = plasmodial surface anion channel blockers, osmotic lysis – cell-based, P. falciparum Indochina, OD700, 18 h, primary screen (AID 1157); conditions: P. falciparum Indochina infected erythrocytes, osmotic lysis OD700, 18 h; higher = more signal, called active from +8 up or from −8 down
[7] = S6 kinase pathway phospho-S6 level changes – cell-based, A549, cytoblot, luminescence, serum-stimulated, primary screen (AID 1158); conditions: 5 h, higher = more signal;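 further: serum-stimulated A549 lung adenocarcinoma cells; signal is phosphorylated S6 detected by cytoblot immunostaining with HRP secondary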
[8] = biological target: NADPH oxidase 2 (Homo sapiens) (UniProt P04839); assay: compounds shifting NOX2 Amplex Red fluorescence – cell-based, HEK293-NOX2, PMA-stimulated, NOX inhibitor project, primary screen (AID 1159); conditions: 45 min, higher = more signal, called active from +8 up or from −8 down; further: test concentration not given here
[9] = biological target: NADPH oxidase 4 (Homo sapiens) (UniProt Q9NPH5); assay: compounds shifting NOX4 Amplex Red fluorescence – cell-based, HEK293-NOX4, tetracycline-induced, NOX inhibitor project, primary screen (AID 1160); conditions: HEK293-NOX4, Amplex Red H2O2 fluorescence, 45 min; higher = more signal, called active from +8 up or from −8 down
[10] = biological target: NADPH oxidase 5 (Homo sapiens) (UniProt Q96PH1); assay: compounds shifting NOX5 Amplex Red fluorescence – cell-based, HEK293-NOX5, NOX inhibitor project, primary screen (AID 1161); conditions: HEK293-NOX5, ionomycin, 45 min, higher = more signal
[11] = compound effects on lung adenocarcinoma cell viability – A549, calcein-AM fluorescence, 48 h, basal, profiling panel (AID 1162); conditions: higher = more signal; further: test concentration not given here
[12] = compound effects on differentiated 3T3-L1 adipocyte viability – cell-based, 3T3-L1 adipocytes, calcein-AM fluorescence, 48 h, basal, profiling panel (AID 1163); conditions: 3T3-L1 adipocytes viability, higher = more signal; further: test concentration not given here
[13] = compound effects on hepatocellular carcinoma cell viability – HepG2, calcein-AM fluorescence, 48 h, basal, profiling panel (AID 1164); conditions: higher = more signal; further: test concentration not given here
[14] = compound effects on multiple myeloma cell viability – MM1S, calcein-AM fluorescence, 48 h, basal, profiling panel (AID 1165); conditions: higher = more signal; further: test concentration not given here
[15] = calcein-AM signal in unstimulated myeloma cells – cell-based, calcein-AM fluorescence, 48 h, PK04 Diversity Set, profiling panel (AID 1166); conditions: RPMI8226 myeloma viability, higher = more signal;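 further: cells grown under basal conditions without added stimulus; test concentration not given here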
[16] = JC-1 mitochondrial signal, unstimulated HepG2 cells – cell-based, JC-1 fluorescence, 24 h, 100 nL compound, profiling panel (AID 1167); conditions: HepG2 mitochondrial potential, higher = more signal; further: test concentration not given here
[17] = JC-1 mitochondrial signal, unstimulated adipocytes – cell-based, JC-1 fluorescence, 3T3-L1 adipocytes, 24 h, 100 nL compound, profiling panel (AID 1168); conditions: JC-1 mitochondrial fluorescence, higher = more signal, called active from +8 up or from −8 down; further: test concentration not given here
[18] = JC-1 mitochondrial signal, unstimulated myeloma cells – cell-based, JC-1 fluorescence, RPMI8226, 24 h, 100 nL compound, profiling panel (AID 1169); conditions: JC-1 mitochondrial potential fluorescence, higher = more signal; further: test concentration not given here
[19] = JC-1 mitochondrial signal, unstimulated MM1S myeloma – cell-based, JC-1 fluorescence, 24 h, 100 nL compound, profiling panel (AID 1170); conditions: MM1S mitochondrial potential, higher = more signal; further: test concentration not given here
[20] = resazurin metabolic signal in A549 cells – cell-based, resazurin fluorescence, 24 h, PK04 Diversity Set, profiling panel (AID 1171); conditions: A549 viability, higher = more signal, called active from +8 up or from −8 down; further: test concentration not given here

Chain of NADPH oxidase 4 (Homo sapiens) (Q9NPH5 whole entry, looked up): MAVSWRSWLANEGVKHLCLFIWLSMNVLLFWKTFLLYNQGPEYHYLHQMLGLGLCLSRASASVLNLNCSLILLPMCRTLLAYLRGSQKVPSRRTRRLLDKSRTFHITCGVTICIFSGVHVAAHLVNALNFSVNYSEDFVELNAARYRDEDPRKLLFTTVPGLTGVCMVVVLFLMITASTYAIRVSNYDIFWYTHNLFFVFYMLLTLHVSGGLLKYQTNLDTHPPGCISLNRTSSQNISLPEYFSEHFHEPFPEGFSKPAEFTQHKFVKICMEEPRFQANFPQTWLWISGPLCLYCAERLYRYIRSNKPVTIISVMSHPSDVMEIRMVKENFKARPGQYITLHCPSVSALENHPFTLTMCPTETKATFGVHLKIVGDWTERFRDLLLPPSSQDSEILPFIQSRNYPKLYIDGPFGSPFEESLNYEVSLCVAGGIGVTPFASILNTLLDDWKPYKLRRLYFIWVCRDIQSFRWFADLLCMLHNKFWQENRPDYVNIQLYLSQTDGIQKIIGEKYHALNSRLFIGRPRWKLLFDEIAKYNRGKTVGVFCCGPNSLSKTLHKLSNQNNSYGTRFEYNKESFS
Chain of NADPH oxidase 2 (Homo sapiens) (P04839 whole entry, looked up): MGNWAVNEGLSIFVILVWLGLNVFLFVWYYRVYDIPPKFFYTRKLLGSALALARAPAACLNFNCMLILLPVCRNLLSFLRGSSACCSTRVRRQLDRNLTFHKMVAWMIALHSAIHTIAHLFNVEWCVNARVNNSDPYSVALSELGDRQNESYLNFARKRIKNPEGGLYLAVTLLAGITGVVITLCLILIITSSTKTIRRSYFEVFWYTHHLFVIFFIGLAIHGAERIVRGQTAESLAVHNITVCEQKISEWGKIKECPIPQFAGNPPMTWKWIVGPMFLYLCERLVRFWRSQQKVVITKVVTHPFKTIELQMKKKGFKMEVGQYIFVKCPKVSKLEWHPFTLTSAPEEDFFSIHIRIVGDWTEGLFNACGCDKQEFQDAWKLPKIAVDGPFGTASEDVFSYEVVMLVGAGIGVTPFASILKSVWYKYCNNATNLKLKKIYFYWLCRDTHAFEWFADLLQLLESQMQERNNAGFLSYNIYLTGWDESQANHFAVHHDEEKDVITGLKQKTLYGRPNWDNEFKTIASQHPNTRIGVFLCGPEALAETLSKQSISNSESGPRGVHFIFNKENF
Chain of NADPH oxidase 5 (Homo sapiens) (Q96PH1 whole entry, looked up): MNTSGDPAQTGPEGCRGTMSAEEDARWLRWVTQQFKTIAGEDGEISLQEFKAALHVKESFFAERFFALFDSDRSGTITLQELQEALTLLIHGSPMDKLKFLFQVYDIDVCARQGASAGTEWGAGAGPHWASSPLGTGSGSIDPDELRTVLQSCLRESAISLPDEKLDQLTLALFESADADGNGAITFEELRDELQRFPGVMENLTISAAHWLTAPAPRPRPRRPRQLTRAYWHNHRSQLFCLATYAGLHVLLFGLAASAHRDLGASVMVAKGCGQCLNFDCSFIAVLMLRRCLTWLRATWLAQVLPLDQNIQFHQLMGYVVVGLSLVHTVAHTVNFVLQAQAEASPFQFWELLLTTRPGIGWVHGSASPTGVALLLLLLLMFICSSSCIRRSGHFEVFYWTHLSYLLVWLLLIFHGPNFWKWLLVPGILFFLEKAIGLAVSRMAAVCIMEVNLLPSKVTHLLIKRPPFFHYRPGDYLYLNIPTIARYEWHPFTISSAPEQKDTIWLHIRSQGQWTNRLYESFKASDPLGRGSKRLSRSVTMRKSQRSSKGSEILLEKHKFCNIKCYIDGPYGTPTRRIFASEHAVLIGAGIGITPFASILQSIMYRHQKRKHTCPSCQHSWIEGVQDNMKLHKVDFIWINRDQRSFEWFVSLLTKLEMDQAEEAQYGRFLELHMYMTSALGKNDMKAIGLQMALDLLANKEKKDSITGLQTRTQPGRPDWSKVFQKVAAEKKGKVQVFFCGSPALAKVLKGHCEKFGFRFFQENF

SMILES	z-score [1]	composite z-score [2]	z-score [3]	z-score [4]	z-score [5]	z-score [6]	z-score [7]	z-score [8]	z-score [9]	z-score [10]	z-score [11]	z-score [12]	z-score [13]	z-score [14]	z-score [15]	z-score [16]	z-score [17]	z-score [18]	z-score [19]	z-score [20]
CCN1C(C)=C(C(=O)OC)[C@@H](c2ccccc2)N2C(=O)[C@](O)(C(=O)OC)[C@@H](c3ccccc3)C(C(C)=O)=C12	-0.461 (inactive)	-0.0111	2.31 (inactive)	0.414 (inactive)	0.291 (inactive)	0.0714 (inactive)	3.95	-0.211 (inactive)	-0.585 (inactive)	1.35	0.158	2.15	-0.473	0.244	-0.918	1.35	0.982 (inactive)	0.195	-0.14	-0.468 (inactive)
COCCOC(=O)N1C(=O)[C@@]2(c3cc(C#CCCO)ccc31)[C@H](c1ccc(OCCO)cc1)N1[C@H](c3ccccc3)[C@H](c3ccccc3)OC(=O)[C@H]1[C@@H]2C(=O)NC[C@H](O)c1ccccc1	1.04 (inactive)	-0.0054	2.48 (inactive)	1.1 (inactive)	0.68 (inactive)	0.678 (inactive)	0.75	2.04 (inactive)	0.385 (inactive)	0.419	0.0831	1.33	-0.796	0.0067	-1.06	-0.0377	0.357 (inactive)	0.0686	-0.709	0.703 (inactive)
CO[C@H]1O[C@H](CO)[C@@H](OC(=O)Nc2ccc(Oc3ccccc3)cc2)[C@H](OC(=O)Nc2ccccc2-c2ccccc2)[C@H]1OC(=O)Nc1ccccc1-c1ccccc1	1.38 (inactive)	0.371	2.14 (inactive)	0.647 (inactive)	0.55 (inactive)	-1.37 (inactive)	-0.151	1.95 (inactive)	-0.7 (inactive)	0.176	-4.22	1.59	-4.47	-3.39	-4.01	-1.37	1.64 (inactive)	-0.646	-1.81	-4.85 (inactive)
CC(C)=C1C(=O)C(c2ccccc2)=C2CN3C(=O)N(CCc4ccccc4)C(=O)[C@]3(Cc3ccccc3)[C@H]21	-1.7 (inactive)	0.341	20.9 (active)	3.79 (inactive)	1.3 (inactive)	0.913 (inactive)	-0.621	-0.379 (inactive)	0.1 (inactive)	0.365	-0.778	0.66	0.0577	0.492	-0.895	-0.366	-0.623 (inactive)	-0.0727	-0.496	-0.723 (inactive)
COC(=O)[C@@]1(Cc2ccccc2CN=[N+]=[N-])N=C(c2ccc(OCCCO)cc2)O[C@H]1c1ccccc1N=[N+]=[N-]	-0.55 (inactive)	0.495	26.8 (active)	16.8 (active)	1.76 (inactive)	2.33 (inactive)	0.166	-1.2 (inactive)	1.25 (inactive)	0.841	-2.1	0.0397	-2.36	-2.99	-3.63	-0.00729	-0.222 (inactive)	-1.19	-2.29	-1.35 (inactive)
CCCC=C(CCC)[C@@H](NS(=O)(=O)c1ccc(-c2ccccc2)cc1)c1ccc(C(=O)OC)cc1	-2.25 (inactive)	-0.202	0.757 (inactive)	-0.515 (inactive)	0.248 (inactive)	-1.71 (inactive)	2.45	-4.5 (inactive)	-4.82 (inactive)	-2.09	-1.34	0.906	-1.52	-1.18	-2.93	-4.34	0.0846 (inactive)	0.326	-1.78	1.35 (inactive)
[N-]=[N+]=NCc1ccccc1C[C@@]1(C(=O)O)N=C(c2ccc(OCCCO)cc2)O[C@@H]1c1ccccc1N=[N+]=[N-]	0.051 (inactive)	0.337	30.3 (active)	24.4 (active)	1.44 (inactive)	5.12 (inactive)	-0.272	-0.0613 (inactive)	1.21 (inactive)	0.819	0.593	0.0001	0.435	-1.52	-2.27	-1.58	0.428 (inactive)	-0.898	-1.31	-1.32 (inactive)
Cc1ccc(S[C@]2(C(=O)NCCN3CCOCC3)CC(=O)N(C3Cc4ccccc4C3)[C@@H]2c2ccc(CO)cc2I)cc1	1.86 (inactive)	0.392	6.65 (inactive)	-0.0443 (inactive)	0.591 (inactive)	-0.926 (inactive)	1.22	2.05 (inactive)	-1.59 (inactive)	1.33	1.47	1.33	-0.0794	-3.23	-1.84	0.899	-0.211 (inactive)	-0.993	-1.02	0.842 (inactive)
CCN1C(C)=C(C(=O)OC)[C@@H](c2ccccc2)N2C(=O)[C@@]3(C(=O)OC)O[C@@]12[C@@H]1C(=O)N(C)C(=O)[C@@H]13	-0.871 (inactive)	-0.0954	0.339 (inactive)	-1.13 (inactive)	0.0125 (inactive)	-1.65 (inactive)	0.629	1.52 (inactive)	-1.65 (inactive)	-0.267	0.0516	0.59	-0.616	-1.51	0.68	0.684	1.15 (inactive)	0.644	-0.196	0.363 (inactive)
C=CC[C@@]12N=C(c3ccc(OCCCO)cc3)O[C@@H]1c1ccccc1CN(Cc1ccccc1)C2=O	0.786 (inactive)	0.271	28.3 (active)	24.9 (active)	3.34 (inactive)	2.29 (inactive)	0.557	-1.33 (inactive)	-0.765 (inactive)	-1.71	-0.843	2.38	-1.92	-3.46	-4.51	0.0441	-0.218 (inactive)	-1.36	-1.45	-1.9 (inactive)
COc1ccc(C(=O)Nc2ccc(CN3C(=O)[C@]4(O[C@H](CCn5cc(CCO)nn5)[C@@H]([Si](C)(C)c5ccc(OC)cc5)[C@@H]4C)c4ccccc43)cc2)cc1	0.173 (inactive)	0.0253	9.37 (active)	2.64 (inactive)	1.68 (inactive)	1.67 (inactive)	-0.196	0.844 (inactive)	0.392 (inactive)	3.29	-3.11	-0.616	-4.54	-2.68	-4.37	1.17	1.3 (inactive)	-1.1	-1.8	-3.05 (inactive)
CSCC[C@@H]1NC(=O)CC=C[C@@H](C)COC(=O)[C@H](CCSC)NC(=O)CC=C[C@@H](C)COC1=O	-0.77 (inactive)	-0.0559	-0.138 (inactive)	-0.774 (inactive)	-1.73 (inactive)	-1.85 (inactive)	0.214	-1.26 (inactive)	0.731 (inactive)	1.5	0.364	1.7	0.0574	0.0493	0.0542	0.79	0.647 (inactive)	0.508	0.388	0.376 (inactive)
C=C(CCCC)/C(=C/C[C@@H](OC(=O)c1ccncc1)c1cccc(OCCO)c1)c1cc(C(=O)OC)ccc1OC	1.37 (inactive)	0.0371	21 (active)	3.89 (inactive)	2.48 (inactive)	1.26 (inactive)	-0.365	1.33 (inactive)	1.62 (inactive)	-0.975	1.25	-0.209	0.872	-2.25	-2.99	2.91	0.244 (inactive)	0.0948	-0.132	0.767 (inactive)
CO[C@H]1COC(=O)[C@H](CCSC)NC(=O)CC=C[C@@H](C)COC(=O)[C@@H](OCc2ccccc2)C=C[C@@H]1C	-0.332 (inactive)	-0.109	-0.349 (inactive)	0.238 (inactive)	0.04 (inactive)	-0.236 (inactive)	0.182	1.65 (inactive)	-1.43 (inactive)	0.00807	0.349	0.507	0.0042	0.199	-0.358	0.842	1.23 (inactive)	0.365	1.34	0.613 (inactive)
C=CCOC(=O)[C@@H]1[C@H]2C(=O)O[C@H](c3ccccc3)[C@H](c3ccccc3)N2[C@H](c2ccc(OCCOC(=O)[C@H]3C[C@H]4C(=O)N[C@@H](CCCCNC(C)=O)C(=O)N4[C@H]3c3ccc(O)cc3)cc2)[C@@]12C(=O)Nc1ccc(I)cc12	-0.725 (inactive)	0.325	2.99 (inactive)	1.92 (inactive)	0.855 (inactive)	1.23 (inactive)	1.3	2.16 (inactive)	1.27 (inactive)	1.64	-0.778	-0.796	-0.931	-0.989	0.572	-0.422	0.725 (inactive)	-0.324	-0.99	0.213 (inactive)
CCc1cccc(NC(=O)O[C@H]2[C@H](OC(=O)Nc3ccccc3)[C@@H](OC(=O)Nc3ccccc3)[C@@H](OC)O[C@@H]2CO)c1	0.172 (inactive)	0.424	5.28 (inactive)	1.13 (inactive)	-0.298 (inactive)	0.667 (inactive)	0.211	-6.71 (inactive)	-1.24 (inactive)	-2.35	-2.42	1.1	-4.04	-3.01	-4.29	-0.501	0.963 (inactive)	-1.21	-1.53	-4.14 (inactive)

Reference: PubChem BioAssay
